# Compound activity from PubChem.
# In the library only some 10% were active in any assay of this set; here they are far more common.
# Lamin A splicing: modulators of lamin A splicing; HeLa LMNA splicing GFP/RFP minigene ratio, 48 h; AID 1487; Potency, µM (doses to about 46.1 µM), for inactives: at the top dose ratio change, negative = inhibition, hits mostly inhibitors; 200,000 compounds, 0.01% hits; active means well fitted inhibition curve with a large enough effect in the signal ratio, with a control signal flat, not every such curve was filed as active; inconclusive means small, poorly fitted or top-dose-only effect, or effect the other way, or a change in a side signal; the % refers to the signal ratio; further: potency means the concentration at half of the fitted maximal effect
#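 S3 HeLa cells stably expressing lamin A-EGFP splicing minigene plus DsRed2, 600 cells/well, 48 h compound exposure at 37C. Laser-scanning cytometry; analysed as GFP (500-530 nm)/RFP (575-640 nm) total intensity ratio; 0.5% DMSO vehicle.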
# PNC assembly inh: perinucleolar compartment assembly inhibition; 140,000 compounds, 3.1% hits; PC3M PTB-GFP, PNC prevalence imaging, 16 h; hits give low values; AID 2417; activity change (PNC), negative = inhibition, % at 10 µM;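 active means readout at or below -70, meaning at least 70% loss of cells showing the perinucleolar compartment, a nuclear body marking cancer cells; inconclusive means readout between -30 and a set limit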;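 further: plate controls were DMSO wells for no effect and camptothecin positive control wells for full effect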
#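 PC3M cells stably expressing PTB-GFP, 750–1000 cells/well, treated 16 h at 37 °C with compound (23 nl of library stock), in duplicate. After paraformaldehyde fixation and Hoechst stain, imaged at 20x; PNC prevalence scored by image analysis.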
# KinaseGlo FLuc: counter-screen: inhibitors of Kinase-Glo firefly luciferase | AID 1379 | Kinase-Glo luciferase, ATP luminescence, 8 min | 200,000 compounds, 0.28% hits | Potency, µM (top dose mostly 38.3 µM), without a hit: top-dose activity change, negative = inhibition, hits mostly inhibitors | Q27757; active means well fitted inhibition curve with a large enough effect; inconclusive means small, poorly fitted or top-dose-only effect; further: potency means the concentration at half of the fitted maximal effect; nearly all actives have a fitted effect of over 60% in size
#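 Compounds were added to a substrate mix at pH 7.2 (50 mM imidazole, 10 uM ATP, within the enzyme's linear range), followed by Kinase-Glo detection reagent; luminescence was measured after 8 minutes at ambient temperature.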
# HPGD block: inhibitors of human 15-hydroxyprostaglandin dehydrogenase (HPGD); purified HPGD, NADH fluorescence kinetic, PGE2 substrate; Potency, µM, for inactives: at the highest dose activity change, negative = inhibition, hits mostly inhibitors; P15428; AID 894; 150,000 compounds, 4.3% hits; further: potency means the concentration at half of the fitted maximal effect
#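 20 nM HPGD preincubated 15 min at room temperature with compound in 50 mM Tris-HCl pH 8, 0.01% Tween 20. Started with 1 mM NAD+ and 30 uM prostaglandin E2; NADH fluorescence (360/450 nm) read 5 times over 30-s intervals, last minus first.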
# IMPase cell inh: IMPase inhibition in cells. CHO-M1 cells, IP1 accumulation, HTRF TR-FRET ratio. P97697. 120,000 tested, under 10 active. inhibition (IP1 accumulation), % at 46.1 µM; active means well fitted curve in the direction sought with a large enough effect in the signal ratio, not every such curve was filed as active; inconclusive means small, poorly fitted or top-dose-only effect, or a change in a side signal; inactive means no such curve, though single readings can be large or run the other way; the % refers to the signal ratio;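 further: cells stimulated with carbachol in lithium chloride buffer; plate controls were DMSO basal wells for no effect and reference inhibitor wells for full effect; higher means more IMPase inhibition seen as more IP1 and lower FRET ratio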
# Target sequence (P97697 whole entry, looked up): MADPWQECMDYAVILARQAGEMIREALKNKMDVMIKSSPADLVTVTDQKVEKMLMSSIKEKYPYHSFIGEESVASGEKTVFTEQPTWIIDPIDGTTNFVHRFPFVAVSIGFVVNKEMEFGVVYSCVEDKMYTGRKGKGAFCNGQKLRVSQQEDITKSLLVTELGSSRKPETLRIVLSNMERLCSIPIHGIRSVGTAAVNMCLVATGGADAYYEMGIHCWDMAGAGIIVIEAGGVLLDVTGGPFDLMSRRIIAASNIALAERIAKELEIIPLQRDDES
#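 CHO-M1, 2000 cells/well, cultured 16–30 h; cpd up to 46 uM; carbachol (50 uM solution, stimulation buffer w/ 50 mM LiCl, pH 7.4), 30 min 37C; IP-One TR-FRET, 10 min RT; Ex 320/Em 665, 620; Hill-fit AC50.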
# ALDH1A1 inh: blocks purified human ALDH1A1 activity; P00352; Purified ALDH1A1, NADH fluorescence, propionaldehyde substrate; Potency, µM (series often up to 75.3 µM), inactives show at the highest dose activity, negative = inhibition, hits mostly inhibitors; 220,000 compounds, 7.3% hits;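 further: potency means the concentration at half of the fitted maximal effect; plate controls were no enzyme wells and a reference inhibitor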
# Target sequence (P00352 whole entry, looked up): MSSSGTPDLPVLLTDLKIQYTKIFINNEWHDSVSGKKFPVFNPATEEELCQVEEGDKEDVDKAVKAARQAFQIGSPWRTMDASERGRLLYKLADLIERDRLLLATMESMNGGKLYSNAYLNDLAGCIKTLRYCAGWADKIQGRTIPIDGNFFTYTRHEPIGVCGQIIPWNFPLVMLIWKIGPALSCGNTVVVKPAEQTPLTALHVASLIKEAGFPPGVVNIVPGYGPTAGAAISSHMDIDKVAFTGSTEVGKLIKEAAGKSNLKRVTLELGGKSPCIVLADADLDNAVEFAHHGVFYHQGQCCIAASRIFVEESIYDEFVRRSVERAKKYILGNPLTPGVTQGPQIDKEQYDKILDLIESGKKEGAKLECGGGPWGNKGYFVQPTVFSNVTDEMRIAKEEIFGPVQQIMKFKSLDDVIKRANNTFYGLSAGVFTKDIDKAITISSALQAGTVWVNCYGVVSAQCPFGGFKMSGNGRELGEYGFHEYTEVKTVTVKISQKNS
# * marks the source's active call; other numbers are inactive results; ? = inconclusive; / = not tested or not shown; [ ] = another dose, or the depositor's remark. Unless noted, the call rests on the fitted dose curve; in most records, active means well fitted inhibition curve with a large enough effect (not every such curve was filed as active); inconclusive means small, poorly fitted or top-dose-only effect, or another doubt; inactive means no such curve, though single readings can be large or run the other way. Unless noted, on the % scale 0 is the no-effect control and ±100 the full control effect.
SMILES,Lamin A splicing,PNC assembly inh,KinaseGlo FLuc,HPGD block,IMPase cell inh,ALDH1A1 inh
CN(C)c1ccc(N2C(=O)CC(Sc3ccccc3C(=O)O)C2=O)cc1 (centres undefined),-15%,15,2%,-10%,/,1.3µM*
COc1ccccc1NC(=S)N/N=C/c1ccc(O)cc1,?,-18,0%,-21%,/,7%
COc1cc(C(=O)NCCc2ccc3c(c2)OCCO3)ccc1OCC(=O)N1CCOCC1,13%,-17,-3%,-29%,-4,22µM*
Cc1c(Cl)cccc1NS(=O)(=O)c1ccc2c(c1)C1C=CCC1C(c1ccc(C(=O)O)cc1)N2 (centres undefined),/,/,/,/,/,13µM*
COC(=O)[C@H](CCSC)NC(=O)C/C=C\[C@@H](C)CO,/,/,/,/,/,6%[13.5 µM]
COc1ccc(CCN2C(=O)CC(N3CCOCC3)C2=O)cc1OC (centres undefined),-4%,-10,0%,-13%,9,?
Cc1onc(-c2c(Cl)cccc2Cl)c1C(=O)N1CCCc2ccccc21,-19%,16,0%,-4%,10,-5%
CCCn1c2ccccc2c2cnn(CC(=O)NCCc3ccc(C)cc3)c(=O)c21,12%[46 µM],/,/,/,/,/
Cc1ccc(CNC(=O)COCc2cc(-c3cccs3)on2)cc1,4%[46 µM],/,/,/,/,/
CC1CCN(c2c(NCc3ccc(C(=O)N4CCN(C5CCCCC5)CC4)cc3)c(=O)c2=O)CC1,3%,38,-1%,?,/,2%
CCn1c(=N)n(CC(=O)C23CC4CC(CC(C4)C2)C3)c2ccccc21,?,?,-1%,?,9,22µM*
CC(=O)c1cc(-c2ccc(F)cc2)n(CCC(=O)NCc2ccc(C)cc2)c1C,-11%[46 µM],/,/,/,/,/
Cc1nnc(SCC(=O)N2CCN(Cc3ccccc3)CC2)s1,15%,13,-3%,-3%,1,-10%
COc1ccc(-c2nc3scc(CCNS(=O)(=O)c4ccc5c(c4)OCCO5)n3n2)cc1OC,-3%[46 µM],/,/,/,/,/
Nc1ccc(O)c(C(=O)O)c1,?,/,-4%[17.1 µM],11µM*,20[20.6 µM],?
COc1cccc(Cn2c(=O)c(-c3cccc(C#N)c3)nc3cnc(Nc4ccccc4)nc32)c1,/,/,-2%,-14%,/,-7%
CCOC(=O)/C(C#N)=C1/C=CN(C)C=N1,5%,7,-2%,25µM*,2,14µM*
C#CCOc1ccc(Cl)cc1/C=N/O,14%,?,-3%,?,0,7%
COc1ccc(OCCN(C)Cc2ccccc2)cc1,-5%,-4,-2%,-11%,-3,5%
Cc1ccc(NC(=O)c2nn(C34CC5CC(CC(C5)C3)C4)cc2[N+](=O)[O-])cc1,?,-5,-2%,-21%,12,0.028µM*
Cc1csc(/C(=N\O)c2csc(C)n2)n1,8%,-100*,-4%,-10%,-5,16%
COc1ccc2ccc3c(c2c1)N=C[C@]1(O3)N(C)c2ccccc2C1(C)C,?,100,-2%,32µM*,16,?
CCCn1c(C)nc2c(NCCN3CCOCC3)nc(C)nc21,/,/,0%,-11%,/,8%
O=C1CC(SCc2nc3ccccc3[nH]2)C(=O)N1c1ccc(F)cc1 (centres undefined),26%,?,-2%,-12%,2,28µM*
O=C(O)NCc1ccccc1 (tested in a mixture with another compound),/,/,-3%[7.66 µM],-5%,/,-3%[13.5 µM]
SMILES,Lamin A splicing,PNC assembly inh,KinaseGlo FLuc,HPGD block,IMPase cell inh,ALDH1A1 inh
Cc1csc(NC(=O)C2CC(=O)N(Cc3ccco3)C2)n1 (centres undefined),-11%[46 µM],/,-3%,/,/,1%
CCN(CC)C(=O)C1CCCN(c2ccc([N+](=O)[O-])cc2)C1 (centres undefined),/,/,2%,/,/,20µM*
Cc1[nH]ccc(=O)c1OCc1ccc(Cl)cc1,1%,-124*,3%,-13%,?,10%
COc1cc(NC(=O)c2nnn(Cc3ccc(SC)cc3)c2N)cc(OC)c1,-2%,?,2%,-14%,5,7.9µM*
O=C(c1cc2ncc(Br)cn2n1)N1CCCCC1,/,/,-1%,/,/,?
CCOCC(=O)N1CCN(c2ccc(F)cc2)CC1,5%,4,-4%,-6%,-1,2.2µM*
O=C(COC(=O)c1ccc(O)cc1)Nc1ccc(Cl)cc1,/,/,2%,/,/,8.9µM*
CCN1C(=O)c2cccc3c(S(=O)(=O)NCCc4c[nH]c5ccccc45)ccc1c23,-4%,7,1%,-9%,7,14µM*
N=C1c2ccccc2CN1c1ccc(N2CCOCC2)c(S(=O)(=O)Nc2ccc(Cl)cc2)c1,/,/,/,/,/,1.8µM*
C1=C(CN2CCOCC2)COc2c1cccc2OC[C@@H]1CNCCO1,/,/,3%,-6%,0,8%
N#CC1=C2SCN(Cc3ccco3)CN2C(=O)CC1c1ccccc1F (centres undefined),3%,24,-2%,18µM*,0,10µM*
CO[C@]1(NC(=O)C(C(=O)O)c2ccc(O)cc2)C(=O)N2C(C(=O)O)=C(CSc3nnnn3C)COC21 (some centres undefined),/,/,-6%,-2%,/,-3%
Cc1cc(CNCc2c(C(=O)N3CCCCCCC3)nc3ccc(Cl)cn23)nn1C,11%[46 µM],/,-1%,/,/,16µM*
CCN(CC)S(=O)(=O)c1cc(NC(=O)CSc2nc3c(cc2C#N)C(=O)CC(C)(C)C3)ccc1C,?,-96*,3%,-7%,/,?
Cc1nc(-c2cccnc2)sc1C(=O)Nc1ccc(C(F)(F)F)cc1,-16%,-13,2%,-6%,4,1%
Cn1c(=O)c(-c2ccc(Cl)cc2)nc2cnc(N3CCOCC3)nc21,-5%,/,/,/,/,?
O=C(/C=C/c1ccc(Br)o1)NC(c1ccccc1)c1ccccc1,?,?,0%,8%,10,22µM*
O=C(Nc1ccc2c(c1)OCO2)C1CCCN1C(=O)OCc1ccccc1 (centres undefined),9%,-127*,2%,3%,3,?
CCOC(=O)c1c(C)c(C(=O)Nc2ccc3c(c2)OCCO3)c(C)n1CC,?,-22,-2%,-11%,14,-8%
Cc1sc2ncnc(N3CCCCC3)c2c1C,?,0,-3%,0%,4,-1%
CCOc1ccccc1NC(=O)C1=C(C)Nc2ncnn2C1c1cccs1 (centres undefined),-4%[46 µM],/,/,/,/,/
O=C(O)c1ccc(-n2c(-c3cc(-c4ccco4)[nH]n3)n[nH]c2=S)cc1,6%[0.0737 µM],-16,3%,?,1,?
CCOC(=O)c1sc(=S)n(-c2ccccc2Cl)c1SC,?,10,2%,18µM*,4,18µM*
Cc1cc(SCC(=O)NC(=O)NCc2ccco2)nc2ccccc12,?,16,-3%,-23%,-2,?
CCOC(=O)c1c(N)sc(C(=O)N2CCOCC2)c1C,-8%,-100*,0%,-25%,3,3%
Cc1ccccc1Nc1c(-c2ccc(N3CCOCC3)cc2)nc2ccc(Br)cn12,/,/,/,/,3,/
